This note sets out measurements from PubChem BioAssay (NCI).

Among the test systems are NCI-H23 lung; NCI-H226 lung; NCI-H322M lung; HOP-62 NSCLC; NCI-H460 lung; HOP-92 NSCLC; NCI-H522 lung; A549/ATCC NSCLC; 786-0 renal; COLO 205 colon; DU-145 prostate; K-562 leukemia; MALME-3M melanoma; MDA-MB-231 breast; RXF 393 renal; SF-268 CNS; SF-295 CNS; SF-539 CNS; UACC-257 melanoma.
Common to all, as to assay: NCI-60 one-dose screen, 48 h (100 = growth as untreated, 0 = no growth, -100 = all killed)
Holding throughout (settings): 10 µM unless noted

The panel holds about 83,000 compounds, 20% with a hit somewhere; the sample as a whole holds those more often.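 Step 1: grow cells in 96-well plates. Step 2: add test compound at a single concentration. Step 3: incubate 48 h. Step 4: record percent growth.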 Values without a mark were called inactive. Activity calls are given as the source filed them. The calls were made as follows: active = growth percent below 10; inactive = the rest.

For `COc1nc2ccccc2cc1/C=C1/C=C(c2ccccc2)NC1=O`, the growth in the assay with NCI-H23 lung is 56.3%; with NCI-H226 lung, 55.4%; with NCI-H322M lung it was 81.3%; in the assay on HOP-62 NSCLC it was 39.2%; with NCI-H460 lung, 15.7%; in the assay with HOP-92 NSCLC it was 32.5%. The growth with NCI-H522 lung is 38.5%; in the assay on A549/ATCC NSCLC, 41.7%; in the assay with 786-0 renal it was 29.5%; with COLO 205 colon it was 29.3%; in the assay with DU-145 prostate it was 55.8%; in the assay on K-562 leukemia, 13.1%. For the same compound, the growth in the assay with MALME-3M melanoma was 38.3%; in the assay on MDA-MB-231 breast it was 46.1%; in the assay on RXF 393 renal, 46%; in the assay on SF-268 CNS, 48.8%; in the assay with SF-295 CNS, 28.5%; in the assay on SF-539 CNS it was 19.6%. For the same compound, the growth in the assay with UACC-257 melanoma was 60.7%.
`COc1cc(CNC(=O)CCCC/C=C/C(C)C)ccc1OCc1cn(-c2ccc(C(F)(F)F)cc2)nn1`: the growth in the assay with NCI-H23 lung is 94.6%; in the assay with NCI-H226 lung, 53.6%; with NCI-H322M lung, 96.1%; in the assay on HOP-62 NSCLC, 64.6%; with NCI-H460 lung it was 16.7%; in the assay with HOP-92 NSCLC, 13.8%. The growth in the assay with NCI-H522 lung is 75.6%; in the assay on A549/ATCC NSCLC, 49%; in the assay on 786-0 renal, 2.94% (active); in the assay with COLO 205 colon, 72.6%; with DU-145 prostate, 80.7%; in the assay on K-562 leukemia, 76.3%. In addition, the growth was 99.7% in the assay on MALME-3M melanoma; 70.7% in the assay on MDA-MB-231 breast; 65.6% in the assay with RXF 393 renal; 87.8% in the assay on SF-268 CNS; 90.9% with SF-295 CNS; 81.9% in the assay with SF-539 CNS. In addition, the growth in the assay on UACC-257 melanoma was 98.2%.
For the compound `CCOc1ccc(N2C(=O)CCSC2=S)cc1`, the growth with NCI-H23 lung was 102%; in the assay with NCI-H226 lung, 100%; with NCI-H322M lung, 108%; in the assay with HOP-62 NSCLC, 118%; in the assay on NCI-H460 lung, 106%; in the assay with HOP-92 NSCLC, 89%. In addition, the growth with NCI-H522 lung was 90.9%; in the assay with A549/ATCC NSCLC, 106%; in the assay with 786-0 renal, 106%; with COLO 205 colon, 112%; in the assay with DU-145 prostate, 103%; in the assay with K-562 leukemia, 111%. The growth with MALME-3M melanoma was 96%; in the assay with MDA-MB-231 breast, 104%; with RXF 393 renal, 117%; in the assay on SF-268 CNS, 104%; with SF-295 CNS it was 95.7%; in the assay with SF-539 CNS it was 94.9%. Further, the growth with UACC-257 melanoma is 99%.
`O=C(Nc1ccc(Oc2cccc(F)c2)c(Cl)c1)c1cnccn1`: the growth in the assay with NCI-H23 lung is 44.9%; in the assay with NCI-H226 lung it was 61.8%; in the assay with NCI-H322M lung it was 46.3%; in the assay on HOP-62 NSCLC, 42.4%; in the assay with NCI-H460 lung it was 22.1%; with HOP-92 NSCLC it was 51.5%. For the same compound, the growth with NCI-H522 lung is 22.3%; with A549/ATCC NSCLC it was 39.1%; in the assay with 786-0 renal, 46.5%; in the assay with COLO 205 colon, 15.5%; in the assay with DU-145 prostate, 19.1%; in the assay on K-562 leukemia, 13.4%. In addition, the growth in the assay on MALME-3M melanoma was 51.4%; with MDA-MB-231 breast, 53.5%; in the assay on RXF 393 renal, 7.37% (active); with SF-268 CNS, 55.5%; in the assay with SF-295 CNS, 36%; in the assay on SF-539 CNS, -3.46% (active). The growth in the assay on UACC-257 melanoma was 64.9%.
Take `COc1ccc(-c2cc(-c3ccc(Nc4nc(Nc5ccc(Cl)cc5)nc(Nc5ccc(Cl)cc5)n4)cc3)no2)cc1`: the growth is 66.5% in the assay with NCI-H23 lung; 110% in the assay on NCI-H226 lung; 79.5% in the assay with NCI-H322M lung; 100% in the assay with HOP-62 NSCLC; 74.8% with NCI-H460 lung; -28.6% (active) with HOP-92 NSCLC. In addition, the growth in the assay on NCI-H522 lung is 84.5%; with A549/ATCC NSCLC, 62.5%; in the assay with 786-0 renal it was 80.6%; in the assay with COLO 205 colon, 79.5%; with DU-145 prostate, 91.3%; with K-562 leukemia it was 69.9%. In addition, the growth in the assay with MALME-3M melanoma is 104%; in the assay with MDA-MB-231 breast, 82.1%; in the assay with RXF 393 renal, -8.53% (active); with SF-268 CNS, 72.9%; in the assay with SF-295 CNS, 73%; in the assay on SF-539 CNS, 86.1%. In addition, in the assay on UACC-257 melanoma, the growth is 105%.
With `COC(=O)c1cc(-c2cc(OC)c(OC)c(OC)c2)[nH]c1N/N=C/c1c(Cl)cccc1Cl`, the growth with NCI-H23 lung is -15.6% (active); in the assay on NCI-H226 lung, 72.5%; with NCI-H322M lung, 45.3%; in the assay with HOP-62 NSCLC it was -43.9% (active); in the assay with NCI-H460 lung, 2.31% (active); in the assay with HOP-92 NSCLC, -34.8% (active). The growth in the assay on NCI-H522 lung is -45.3% (active); in the assay on A549/ATCC NSCLC it was 28.1%; with 786-0 renal, -44.4% (active); in the assay on COLO 205 colon, 56.1%; in the assay with DU-145 prostate it was 45.6%; in the assay on K-562 leukemia, 6.67% (active). The growth with MALME-3M melanoma was -8.03% (active); in the assay on MDA-MB-231 breast, 23.6%; in the assay on RXF 393 renal, 21.6%; with SF-268 CNS, 31.7%; in the assay with SF-295 CNS, -41.9% (active); with SF-539 CNS it was -43.1% (active). For the same compound, the growth with UACC-257 melanoma was 45.6%.
On to `O=C(Nc1ccc(Cl)cc1)C1=NCCCCN1`, for which the growth in the assay on NCI-H23 lung was 92%; in the assay with NCI-H226 lung, 84.7%; with NCI-H322M lung, 83.5%; in the assay on HOP-62 NSCLC, 70.7%; with NCI-H460 lung, 86.3%; in the assay with HOP-92 NSCLC, 89.9%. Moreover, the growth is 82.6% with NCI-H522 lung; 92.6% with A549/ATCC NSCLC; 99.9% with 786-0 renal; 99.6% in the assay on COLO 205 colon; 84.1% in the assay on DU-145 prostate; 42.3% with K-562 leukemia. In addition, the growth in the assay with MALME-3M melanoma is 96.7%; in the assay with MDA-MB-231 breast, 97.9%; with RXF 393 renal, 106%; in the assay on SF-268 CNS, 77.7%; with SF-295 CNS it was 93.4%; with SF-539 CNS it was 95.8%. Further, the growth in the assay with UACC-257 melanoma is 99.7%.
Turning to `Cc1ccc2c(c1)CC(O)CC1C(=O)N(CCO)CC(=O)N21` (configuration not stated), the growth with NCI-H23 lung is 99.3%; in the assay on NCI-H226 lung it was 95.9%; in the assay with NCI-H322M lung it was 105%; with HOP-62 NSCLC, 101%; with NCI-H460 lung it was 109%; in the assay on HOP-92 NSCLC it was 124%. For the same compound, the growth with NCI-H522 lung was 82.5%; with A549/ATCC NSCLC, 76.6%; with 786-0 renal it was 104%; with COLO 205 colon it was 110%; with DU-145 prostate, 111%; with K-562 leukemia, 101%. Also, the growth is 100% with MALME-3M melanoma; 92.4% in the assay with MDA-MB-231 breast; 90.5% with RXF 393 renal; 99.7% in the assay on SF-268 CNS; 101% with SF-295 CNS; 102% in the assay with SF-539 CNS. For the same compound, the growth with UACC-257 melanoma was 81.1%.
